Only some compounds are listed: those with a hit (about 1.5% of all), similar ones and a draw of the others.
RAD52 anneal inh: blocks human RAD52 DNA annealing | recombinant RAD52 DNA annealing, FRET fluorescence | inhibition, % at 18.7 µM | 0.46% of 360,000 active | AID 651710;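 active means every replicate showing at least 50% inhibition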
NSD2 inh: inhibitors of human histone methyltransferase NSD2. 0.54% of 310,000 active. NSD2 peptide methylation, AlphaScreen, 120 min. inhibition, % at 12.5 µM. O96028. AID 743445; in the data active means inhibition above about 50%
miR-122 sensor: blocks miR-122 activity in Huh7 sensor cells; Huh7 miR-122 Renilla luciferase sensor, 48 h; neutral wells = 0, positive control = 100; activation (reporter increase), % at 12.5 µM; 0.3% of 340,000 active;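 active means mean replicate activation score at least 90 and every replicate individually at or above 90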;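 further: higher luciferase means less miR-122 activity so hits act as miR-122 inhibitors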
Casp6 inh: inhibitors of human caspase-6; 0.53% of 350,000 active; P55212; inhibition, % at 12.5 µM; purified caspase-6, Z-VEID-R110 cleavage fluorescence;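 active means mean inhibition across replicates at least about 35%, with every replicate also reaching that limit, limit read from the data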;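 further: 0% = median of neutral control wells and 100% = no fluorescence left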
MLL AF4-AF9 inh: blocks AF4 peptide binding to human AF9. P42568. AlphaScreen, biotin-AF4 peptide binding to FLAG-AF9. inhibition, % at 10 µM. 0.47% of 350,000 active. AID 651704;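 active means every replicate reaching a set inhibition limit, whatever the replicate mean, cut at about 25% in these data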;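 further: 0% = plate neutral control median and 100% = total signal loss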
Target sequence (P42568 whole entry, looked up): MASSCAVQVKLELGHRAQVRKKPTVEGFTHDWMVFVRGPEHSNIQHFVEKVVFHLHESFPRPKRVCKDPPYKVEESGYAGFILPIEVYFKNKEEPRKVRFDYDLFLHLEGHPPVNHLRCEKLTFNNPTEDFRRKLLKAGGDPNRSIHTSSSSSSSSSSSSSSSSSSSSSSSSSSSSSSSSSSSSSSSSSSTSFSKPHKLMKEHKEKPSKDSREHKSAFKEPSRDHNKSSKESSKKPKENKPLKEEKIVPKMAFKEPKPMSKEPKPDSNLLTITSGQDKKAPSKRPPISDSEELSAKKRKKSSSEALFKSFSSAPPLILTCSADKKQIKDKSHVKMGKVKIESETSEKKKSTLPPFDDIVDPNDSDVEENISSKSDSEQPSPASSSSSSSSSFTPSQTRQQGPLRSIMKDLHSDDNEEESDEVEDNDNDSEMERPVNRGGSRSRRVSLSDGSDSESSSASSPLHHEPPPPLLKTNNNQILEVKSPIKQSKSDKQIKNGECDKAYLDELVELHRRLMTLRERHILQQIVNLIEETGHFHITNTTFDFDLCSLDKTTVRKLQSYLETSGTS
* hit, by the source's call; x = no result shown; ! = not active in a repeat; [ ] = remark or other dose.

SMILES | RAD52 anneal inh | NSD2 inh | miR-122 sensor | Casp6 inh | MLL AF4-AF9 inh
Oc1ccc(/C=N/Nc2ncnc3c2ncn3Cc2ccccc2)cc1O | 48 | 72* | x | 30 | 19
NNC(=O)CC1=NNC(=O)C1 | -16 | 1 | x | 40* | -1
Cc1ccc(-c2ccc3c(c2)O[C@H](CN(C)Cc2ccc(F)cc2)[C@@H](C)CN([C@H](C)CO)S3(=O)=O)cc1 | 3 | x | 98*[16.7 µM] | -2 | 4
CN1C(=O)c2cc(NC(=O)Cc3ccccc3)ccc2OC[C@@H]2O[C@@H](CC(=O)NCC3CC3)CC[C@@H]21 | -13 | x | 183*[16.7 µM] | 1 | -1
O=C(/C=C/c1ccco1)OCC(=O)N1CCCCC1 | -17 | 4 | -1 | 50* | -3
O=C(Cc1ccccn1)N[C@@H]1CC[C@H](CC(=O)N2CCCCC2)O[C@H]1CO | -5 | x | x | 3 | -1
C=CCNC(=S)N1CCC(C(=O)c2ccc(Cl)cc2)CC1 | -7 | 1 | -6 | 64* | -1
CCC1=Nc2cc(C(=O)NCc3ccco3)ccc2Sc2ccc(C)cc21 | -33 | 0 | 119* | 0 | 13
C[C@@H]1CCCCO[C@@H](CN(C)S(=O)(=O)c2cccs2)[C@H](C)CN([C@H](C)CO)C(=O)c2cc(NC(=O)c3ccccc3)ccc2O1 | x | x | -8[16.7 µM] | x | x
O=C(O)C[C@H]1CC[C@H]2[C@@H](COC[C@H](O)CN2S(=O)(=O)c2ccc(Oc3ccccc3)cc2)O1 | -5 | x | 4[16.7 µM] | 40* | 2
O=C(C[C@H]1CC[C@H]2[C@@H](COC[C@H](O)CN2S(=O)(=O)c2ccccc2)O1)NCC1CCCCC1 | 83* | x | 5[16.7 µM] | 0 | 33*
O=C1CCCC2=C1C(c1ccc3c(c1)OCO3)c1c([nH]n(-c3ccccc3)c1=O)N2 (configuration not stated) | x | 13 | 191* | x | x
c1cc(-c2ccc(C3[C@H]4CNC[C@@H]3N4CC3CCCC3)cc2)ccn1 (some centres not stated) | 22 | x | x | -2 | 42*
O=C1Cc2ccccc2C(=O)N1Cc1cccc(Cl)c1 | -24 | 1 | 0 | 68* | -3
CNC(=O)C[C@H]1CC[C@H]2[C@@H](COc3ccc(NC(=O)Nc4ccc(C#N)cc4)cc3C(=O)N2C)O1 | -4 | x | 0[16.7 µM] | 0 | -1
COc1ccc(CN(C)C[C@H]2Oc3ccc(NC(=O)CCCN(C)C)cc3C(=O)N([C@H](C)CO)C[C@H]2C)cc1 | -6 | x | x | 0 | 0
C[C@@H]1CCCCO[C@@H](CN(C)Cc2ccccc2)[C@H](C)CN([C@H](C)CO)C(=O)c2cc(NS(C)(=O)=O)ccc2O1 | 12 | x | -3[16.7 µM] | -3 | -17
Cc1cc(C(=O)Nc2cccc3c2O[C@@H](CN(C)Cc2ccccc2)[C@H](C)CN([C@@H](C)CO)C3=O)n(C)n1 | 12 | x | -8[16.7 µM] | 1 | 2
COc1ccc(C(C)(C)C)cc1S(=O)(=O)n1ccnc1C | -13 | -2 | 95* | 0 | -2
CC(C)OCCCN(C)C1CCN(S(=O)(=O)c2ccc(-c3cc(C(F)(F)F)on3)s2)CC1 | x | 0 | x | x | x
COc1ccc(C(=O)N2C[C@@H]3[C@H](c4ccccc42)[C@H](CO)N3C(=O)c2ccc(F)cc2)cc1 | -18 | x | 12[16.7 µM] | -4 | -1
Cc1ccc(NS(=O)(=O)c2ccc(C(=O)NCc3ccncc3)cc2)cc1 | 0 | 0 | 6 | 0 | 4
CC(C)NC(=O)N[C@H]1CC[C@@H](CC(=O)N2CCCCC2)O[C@H]1CO | -13 | x | -3[16.7 µM] | 0 | -1
O=C(c1cccnc1)N1CC(=O)N2[C@H](C1)[C@H](c1ccc(/C=C/c3ccccc3)cc1)[C@@H]2CO | -8 | x | x | 1 | 37*
COc1ccc(CN(C)C[C@H]2OCCCC[C@@H](C)Oc3ccc(NC(=O)Nc4ccc(C(F)(F)F)cc4)cc3C(=O)N([C@@H](C)CO)C[C@@H]2C)cc1 | 50* | x | -29[16.7 µM] | -3 | 15
Cc1[nH][nH]c(=O)c1C(c1c(C)[nH][nH]c1=O)c1cn(Cc2ccc(F)cc2)c2ccccc12 | x | 88* | 14 | x | x
CC1=NOC(=O)/C1=C/c1ccc(O)c(Br)c1 | -73 | 7 | x | 3 | 0
C[C@@H]1CCCCO[C@H](CN(C)Cc2ccc(C(F)(F)F)cc2)[C@@H](C)CN([C@@H](C)CO)C(=O)c2cc(N(C)C)ccc2O1 | 2 | x | 5[16.7 µM] | 2 | 6
CN(C)CC#Cc1ccc([C@@H]2[C@H]3CN(C(=O)CN(C)C)CCCCN3[C@H]2CO)cc1 | 62* | x | 6[16.7 µM] | 3 | -1
COc1ccc(-c2ccc(C3[C@H]4CNC[C@@H]3N4C(=O)Nc3cccc(OC)c3)cc2)cc1 (some centres not stated) | 67*! | x | x | 1 | 0

Compound activity (PubChem BioAssay)
